Shown are actives, neighbours in structure and some others; about 5.8% of the full set was active somewhere.
TRPV1 PAM – potentiators of human vanilloid receptor 1 (TRPV1). Q8NER1. TRPV1-expressing cells, Fluo-8 calcium influx, capsaicin EC20 potentiation. potentiation, % at 8.33 µM. 0.02% of 320,000 active. AID 540277; in the data active = potentiation above about 80%; inconclusive = between about 30% and that limit; note: 0% is about no effect
Target sequence (Q8NER1 whole entry, looked up): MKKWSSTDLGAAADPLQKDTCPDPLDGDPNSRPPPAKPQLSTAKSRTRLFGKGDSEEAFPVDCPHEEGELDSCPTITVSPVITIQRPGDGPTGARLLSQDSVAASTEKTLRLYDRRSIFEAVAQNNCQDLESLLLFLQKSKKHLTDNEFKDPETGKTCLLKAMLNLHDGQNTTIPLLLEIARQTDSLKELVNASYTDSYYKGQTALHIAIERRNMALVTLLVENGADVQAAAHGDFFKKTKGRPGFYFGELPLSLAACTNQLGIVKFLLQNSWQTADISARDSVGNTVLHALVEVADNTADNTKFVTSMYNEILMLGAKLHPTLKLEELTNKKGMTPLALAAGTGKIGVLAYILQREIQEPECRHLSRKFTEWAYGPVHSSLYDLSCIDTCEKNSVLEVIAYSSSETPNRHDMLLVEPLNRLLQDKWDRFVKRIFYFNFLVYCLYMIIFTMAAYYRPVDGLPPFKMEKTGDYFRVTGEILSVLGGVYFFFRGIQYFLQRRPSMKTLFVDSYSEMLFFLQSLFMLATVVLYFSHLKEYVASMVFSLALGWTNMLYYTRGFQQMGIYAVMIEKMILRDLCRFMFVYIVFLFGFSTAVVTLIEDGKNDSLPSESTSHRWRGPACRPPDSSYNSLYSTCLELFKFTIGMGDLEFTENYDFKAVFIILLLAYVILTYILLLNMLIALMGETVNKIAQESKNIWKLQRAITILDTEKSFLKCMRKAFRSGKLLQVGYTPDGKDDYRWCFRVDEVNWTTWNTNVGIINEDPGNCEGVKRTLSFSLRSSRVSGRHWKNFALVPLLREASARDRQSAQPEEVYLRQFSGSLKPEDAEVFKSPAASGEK
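Fluo-8 calcium influx in TRPV1-expressing cells, kinetic read (ex 480/em 520 nm). Compound added and read 3 min for agonist activity, followed by capsaicin at EC20 final and 2 min further read for enhancement.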
uPA surface inh – blocks generation of uPA at the cell surface; cell surface uPA generation assay, qHTS; Potency, µM (highest dose often 38.3 µM), for the others: at the highest dose activity change, negative = inhibition, usual class: inhibitors; 0.31% of 330,000 active; AID 540303; active = well fitted inhibition curve with a large enough effect; inconclusive = small, poorly fitted or top-dose-only effect; inactive = no such curve, though single readings can be large or run the other way; tested in mouse RAW 264.7 cells; note: potency is the fitted concentration of half-maximal effect; % is set by controls: 0 for no effect and ±100 for the full control effect; nearly all actives have a fitted effect of over 55% in size
TRPV1 ag – activates the human vanilloid receptor TRPV1 | activation, % at 8.33 µM | 0.19% of 320,000 active | TRPV1-expressing cells, Fluo-8 calcium influx, agonist mode; in the data active = activation above about 80%; inconclusive = between about 30% and that limit; note: 0% is about no effect
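Cells expressing TRPV1 were dye-loaded with Fluo-8 and read kinetically: 10 s baseline, 3 min after compound (agonist portion), then 2 min after EC20 capsaicin (allosteric enhancer portion). Calcium-bound dye fluorescence at 480/520 nm.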
RORgamma inh – inhibitors of mouse ROR gamma transcriptional activity | 5.4% of 310,000 active | P51450 | Potency, µM (highest dose often 53.6 µM), inactives show at the highest dose activity change, negative = inhibition, actives largely listed as inhibitors | Drosophila S2 Gal4-RORgamma UAS-luciferase reporter, 20 h; note: potency is the fitted concentration of half-maximal effect; % is set by controls: 0 for no effect and ±100 for the full control effect; nearly all actives have a fitted effect of over 60% in size
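A Gal4/UAS one-hybrid system in insect cells: metallothionein-promoter Gal4–ROR gamma fusion plus Photinus luciferase reporter. Copper sulfate 700 uM final, 20 hr ambient incubation, luminescent detection after 10 min with reagent.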
Gal4-VP16 FLuc – Gal4-VP16 reporter inhibition counter-screen. Drosophila S2 Gal4-VP16 UAS-luciferase, luminescence, 20 h. Potency, µM (top dose mostly 53.6 µM), for the others: top-dose activity, negative = inhibition, hits mostly inhibitors. 3.5% of 310,000 active. AID 2546;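 note: Gal4-VP16 expression switched on by copper sulfate through the metallothionein promoter; potency is the fitted concentration of half-maximal effect; % is set by controls: 0 for no effect and ±100 for the full control effect; nearly all actives have a fitted effect of over 50% in size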
Active calls of the source: *; ? = inconclusive; / = no result given; ! = not confirmed by another sample; [ ] = dose if it differs, or a comment. Unless noted, calls come from the whole dose curve; as a rule, active = well fitted curve in the direction sought with a large enough effect; inconclusive = small, poorly fitted or top-dose-only effect, or another doubt; inactive = no such curve, though single readings can be large; an effect the other way counts as inactive or inconclusive.

SMILES	TRPV1 PAM	uPA surface inh	TRPV1 ag	RORgamma inh	Gal4-VP16 FLuc
Cc1ccc(-c2noc(Cn3cc(S(=O)(=O)N4CCCC4)ccc3=O)n2)cc1	9	5%	2	/	/
O=C(CCS(=O)(=O)c1ccccc1)Nc1cccc(-c2nc3ccccc3s2)c1	3	?	19	?	-28%
O=C(Nc1ccc(Br)cc1)c1cc(Br)c(Br)s1	/	/	/	?	1%
Brc1ccc(-c2csc(N3CCCCCC3)n2)cc1	3	1%	0	11µM*	?
O=C(NC(=S)N(CCCCO)C1CCCCC1)c1sc2ccccc2c1Cl	18	-18%	2	0.1µM*	0.89µM*
CCc1ccc(C(=O)CSc2n[nH]c(-c3ccncc3)n2)cc1	?	-5%	-5	39%	11µM*
Cc1ccc(S(=O)(=O)N2CCN(c3ncnc4sccc34)CC2)cc1C	20	-12%	9	/	/
CN(C)C(CNC(=S)Nc1cccc(Cl)c1)c1ccccc1 (stereo not drawn)	-3	/	12	4µM*	13µM*
Cc1ccc2cccc(OCc3ccc(F)cc3)c2n1	6	0%	8	?	?
CC(=O)Nc1ccc(C2NC(C(=O)O)CCC2C)cc1 (stereo not drawn)	/	/	/	7%[10 µM]	-13%[10 µM]
Cc1c(Cl)cccc1NC(=S)NCCc1ccc(F)cc1	-9	3%	25	4.5µM*	3.5µM*
COc1ccccc1Nc1nc(C)cs1	1	5%	0	11µM*!	?
O=S(=O)(c1ccccc1)c1ncc(C(F)(F)F)cc1Cl	15	-16%	2	8.9µM*	16µM*
O=C(N/C=C/c1ccccc1)c1ccccc1	-10	?	83*	/	/
COc1ccc(-c2nc3cnc(N4CCOCC4)nc3n(-c3ccccc3)c2=O)cc1	/	/	/	-19%	-11%
Cc1cc(C(=O)N/N=C/c2cc(Cl)cc([N+](=O)[O-])c2O)c2ccccc2n1	?	-7%	-10	1.6µM*	11µM*
C=CCNC(=S)N(Cc1ccccc1)Cc1ccccc1	-3	-3%	3	?	-12%
O=C1OC(=O)c2c(Cl)c(Cl)c(Cl)c(Cl)c21	/	/	/	-9%	-2%
Cc1nnc(NC(=O)CCC(=O)N2CCN(S(=O)(=O)c3cc([N+](=O)[O-])ccc3C)CC2)s1	/	0%	/	/	/
O=C(Nc1ccc(Br)cc1)c1cnc[nH]1	-25	-17%	?	7%	-16%
Cc1cc(C)cc(C(=O)Nc2nc3ccccc3[nH]2)c1	-5	-7%	7	6.3µM*	10µM*
CC(C)N=C(NS(=O)(=O)c1ccccc1)C(Cl)(Cl)Cl	-24	-15%	25	7.1µM*	?
COCCNC(=O)/C(C#N)=C/c1ccc(O)c([N+](=O)[O-])c1	15	1%	-2	2%	-20%
FC(F)(F)c1cccc(NC(=S)NCc2ccccc2)c1	-19	1%	?	4.5µM*	13µM*
CCCN1CCCC(c2cccc(S(C)(=O)=O)c2)C1 (stereo not drawn)	/	/	/	14%	-4%
SMILES	TRPV1 PAM	uPA surface inh	TRPV1 ag	RORgamma inh	Gal4-VP16 FLuc
Cc1c(C)c2c(OCC(=O)NCc3ccncc3)cc3c(c2oc1=O)CCC(C)(C)O3	-19	-3%	80*	3%	4%
COC(Cc1n[nH]c(=S)n1-c1ccc(Cl)cc1)OC	3	/	-2	?	-6%
O=C1OCCC1Sc1nc2ccccc2c(=O)n1Cc1ccc(F)cc1 (stereo not drawn)	26	1%	-7	4µM*	8.9µM*
COc1ccc(CCNC(=O)c2oc3ccc(OC)cc3c2C)cc1	23	4%	19	11µM*	-16%
COc1cc(/C=N/NC(=O)/C(=C/c2ccccc2)CCO)ccc1O	-1	-2%	1	13%	1%
O=c1c2nnn(-c3ccccc3)c2ncn1C/C=C/c1ccccc1	4	-7%	-1	-10%	25%
Cn1cc(C(=O)N/N=C/c2ccc3c(c2)OCO3)c2ccccc21	-10	-15%	?	-14%	10%
COc1ccc(CCNC(=S)Nc2cc(C)ccc2C)cc1	14	-1%	-5	21%	-2%
C[C@H](C(=O)O)c1ccc2cc(O)ccc2c1	/	/	/	-23%	-11%
C/C(=N/NC(=O)c1cc2ccccc2cc1O)C1C(=O)c2ccccc2C1=O	13	8%	2	?	18µM*
COc1cc(OC)c2c(c1C(CCN1CCCC1)c1ccc(N(C)C)cc1)OC(=O)CC2c1ccc(N(C)C)cc1 (stereo not drawn)	/	/	/	15%	-10%
COc1cccc(Cn2c(=O)c(-c3cccc(Cl)c3)nc3cncnc32)c1	/	/	/	-11%	-10%
Cc1ccccc1C(=O)Oc1ccc(Br)cc1C(=S)N1CCCC1	-13	-2%	7	11µM*	?
CCC1=C2CC[C@H]3C(=O)N(CC)C(=O)[C@H]3[C@H]2[C@@]2(C)C(=O)N(CC(=O)OC)C(=O)N2C1=O	/	/	/	-5%	4%
NNC(=O)Cn1c2ccccc2c2ccccc21	/	-1%	/	-2%	-5%
COC(=O)CC1C(C)(C)C(OC(C)=O)C2[C@H](OC(C)=O)[C@]34O[C@]2(O)[C@]1(C)C3CC[C@]1(C)C4=CC(=O)OC1c1ccoc1 (stereo partly drawn)	/	/	/	4%	-8%
COc1cc(OC)c(OC)cc1/C=C/c1cc(C(=O)O)c2ccccc2n1	-10	-22%	6	-13%	2%
O=Cc1cn(-c2ccccc2)nc1-c1ccc(F)cc1	-2	-4%	?	32%	-2%
CC(C)C(=O)NC(c1ccccc1)c1cc([N+](=O)[O-])c2cccnc2c1O (stereo not drawn)	16	-12%	-1	6.3µM*	?
Cc1noc(C)c1-c1ccc2ncnc(N3CCOCC3)c2c1	/	/	/	-39%	27%
CCC(C)(C)n1nnnc1C(c1cccnc1)N1CCCc2ccccc21 (stereo not drawn)	2	-9%	-5	1%	-25%
Cc1ccc(S(=O)(=O)Nc2ccc(-n3c(C)nc4ccccc4c3=O)cc2)cc1	6	10%	-4	/	/
O=S(=O)(c1ccccc1)N1CCC2(CC1)CN(c1ccccn1)C2	/	/	/	-2%	10%
COc1ccc(NC(=S)N2CCN(Cc3ccc(C)cc3)CC2)cc1	7	1%	0	?	-4%
Cc1ccc(NC(=O)CSc2nnc(-c3ccncc3)n2N)cc1C	3	2%	4	17%	-5%
O=C(NC(=S)Nc1ncc(Br)cc1Br)c1ccccc1	-19	0%	2	8.9µM*	18µM*
O=C(COc1ccccc1)Nc1nnc(-c2ccccc2Cl)o1	/	-1%	/	/	/

Source: PubChem BioAssay
